The supplement of paper PMC4962491
± gives the standard deviation of the averaged measurements. In all, about 1,600 compounds were measured (“mitochondrial oxygen consumption rate normalised to cell number, Z score over the library”: median about 0.065, lowest 2% from about -2.2 on). The full list was thinned out, with the lowest values kept by preference.

System: FaDu
Experiment: mitochondrial oxygen consumption rate normalised to cell number, Z score over the library; higher = higher oxygen consumption (negative = OCR reduction)
Settings: treatment time 24 h; assay medium: 5 mM galactose, 5 mM pyruvate, 4 mM glutamine; 10 µM
Experimental: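 Primary screen: FaDu cells were incubated 24 h with Pharmakon 1600 / TDI oncology set compounds at 2 or 10 uM. Mitochondrial-specific OCR (basal minus 2 uM antimycin A) was measured on a Seahorse XF96 in assay medium with 5 mM galactose, 5 mM pyruvate and 4 mM glutamine, then corrected for Hoechst cell number and expressed as a Z score […]. Compounds that cut cell number by >66% were excluded. Two repeats.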

Compound	mitochondrial oxygen consumption rate normalised
S=C=NCc1ccccc1	-4.7 ± 0.66
CN1CCN(C(=O)O[C@H]2c3nccnc3C(=O)N2c2ccc(Cl)cn2)CC1	-0.823 ± 0.029
CN(C)C(=S)SSC(=S)N(C)C	0.578 ± 0.018
CC(=O)Oc1ccc(Cl)c2cccnc12	-3.19 ± 0.57
CCNC1(c2cccs2)CCCCC1=O (stereo unspecified)	-0.924 ± 0.92
CNC(C)C(O)c1ccccc1 (stereo unspecified)	0.176 ± 0.34
CN(C)C(=O)Oc1cccc([N+](C)(C)C)c1	0.321 ± 1.4
C1CCc2nnnn2CC1	-0.625 ± 0.34
O=c1[nH]c(=O)n(Cl)c(=O)n1Cl	0.623 ± 1.2
O=c1[nH]c2ccccc2n1CCCN1CCC(n2c(=O)[nH]c3cc(Cl)ccc32)CC1	-0.0948 ± 0.24
O=c1[nH]c2ccccc2n1C1CCN(CCCC(c2ccc(F)cc2)c2ccc(F)cc2)CC1	-2.35 ± 0.37
Nc1ccc([As](=O)(O)O)cc1	0.928 ± 0.83
N.N.[Cl][Pt][Cl]	0.355 ± 0.5
N.N.[Cl][Pt][Cl] [Cisplatin]	-0.167 ± 0.0067
COc1cc([C@@H]2c3cc4c(cc3[C@H](O)[C@H]3COC(=O)[C@H]23)OCO4)cc(OC)c1OC	-0.645 ± 0.1
CCC1(CC)C(=O)C=CNC1=O	0.538 ± 1.2
CC[C@H]1CN2CCc3cc(OC)c(OC)cc3[C@@H]2C[C@@H]1C[C@H]1NCCc2cc(OC)c(OC)cc21	-5.13 ± 0.2
CCOC(=O)NC(=S)Nc1ccccc1NC(=S)NC(=O)OCC	-0.249 ± 0.0062
NCc1cccnc1	0.0684 ± 1.5
CC(=O)NC1CCSC1=O (stereo unspecified)	0.219 ± 0.66
COC(C)(C)CCC[C@H](C)C/C=C/C(C)=C/C(=O)OC(C)C	0.396 ± 0.11
